A short description of assay [1]: qHTS Assay for Lipid Storage Modulators (AID 1519; calls by dose curve; for activity change, negative = inhibition: % is set by controls: 0 for no effect and ±100 for the full control effect). To be noted: Drosophila S3 cells, BODIPY lipid droplet/cell ratio, laser cytometry, cells loaded with oleic acid. In outline:
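Cells seeded at 5,000 per well were treated with compounds over a concentration series and loaded with oleic acid (400 uM, as added). Lipid droplet fluorescence (488 nm excitation, 500-530 nm channel) was read by laser-scanning cytometry and normalized to 20 uM Triacsin C.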
A general note: In qHTS, concentration-response curves come from the screen itself.

Assay [2] addresses alpha-glucosidase (Oryza sativa, rice) (UniProt Q653V4). In words: Counterscreen for Glucocerebrosidase Inhibitors: qHTS Assay for Rice alpha-Glucosidase at pH 5.0 (AID 997).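 Note: 0% = full activity with enzyme and -100% = basal without enzyme.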 To be noted: rice alpha-glucosidase enzyme activity; series mostly up to 76.9 µM. In outline: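 Rice alpha-glucosidase (4 nM final) with 400 uM 4-methylumbelliferyl-alpha-D-glucopyranoside in citrate buffer pH 5.0, 20 min at room temperature, stopped at pH 10; fluorescence 365/440 nm, compounds 0.7 nM–77 uM, AC50 from Hill fits.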
On the technique in general: A counterscreen serves to expose hits that act by an unwanted route or on another target.

Assay [3] can be described thus: Validation of Assay for Modulators of Lamin A Splicing (AID 1459; active = well fitted curve in the direction sought with a large enough effect in the signal ratio; the % refers to the signal ratio;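 note: cells exposed to compound for two days before reading; 0% is about no effect; ratio rise marks activators and ratio drop marks inhibitors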). To be noted: Lamin A splicing dual RFP/GFP fluorescence reporter; series mostly up to 9.22 µM. In outline: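 Readout: ratio of GFP (500-530 nm) to RFP (575-640 nm) total object intensity by 488 nm laser-scanning cytometry after 48 hrs. Cells were HeLa S3 clones carrying lamin A-EGFP minigene plus DsRed2 viability reporter; vehicle 0.5% DMSO final.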

For assay [4], the target named is DNA repair nuclease/redox regulator APEX1 (Homo sapiens) (UniProt P27695). In words: qHTS Validation Assay for Inhibitors of the Human Apurinic/apyrimidinic Endonuclease 1 (APE1) (AID 1705; note: potency is the fitted concentration of half-maximal effect;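 for activity change, negative = inhibition: TAMRA fluorescence gain over two minutes as APE1 cuts a quenched THF abasic duplex; % is set by controls: 0 for no effect and ±100 for the full control effect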). To be noted: purified APE1 endonuclease activity, fluorescence, titration; series mostly up to 57.1 µM. An outline of the steps: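 Read-out: TAMRA fluorescence (525 nm ex, 598 nm em) from cleavage of a quenched THF abasic-site duplex, 50 nM final; activity taken as intensity change between third and first of three reads 60 s apart.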

A short description of assay [5]: Counterscreen for APE1 Inhibitors: Fluorescent Dye Displacement Validation Assay (AID 1707).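 For activity change, negative = inhibition: plate controls were ThO with dsDNA and no compound for no effect and ThO without dsDNA for full effect.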 Note: potency is the fitted concentration of half-maximal effect. To be noted: fluorescent dye displacement from DNA; series mostly up to 57.1 µM. In outline:
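Thiazole Orange (250 nM) bound to 50 nM TAMRA-labelled dsDNA with tetrahydrofuran abasic site; displacement by DNA-binding compounds lowers fluorescence. Buffer 50 mM Tris-HCl pH 7.5, 50 mM NaCl, 2 mM MgCl2, 0.01% Tween-20; endpoint read at 480/540 nm.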

Assay [6] deals with Endonuclease 4 (Escherichia coli (strain K12)) (UniProt P0A6C1). Nature of the assay: Counterscreen for APE1 Inhibitors: qHTS Validation Assay for Inhibitors of Endonuclease IV (AID 1708). Note: % is set by controls: 0 for no effect and ±100 for the full control effect. The conditions noted are these: E. coli endonuclease IV, DNA cleavage fluorescence; series mostly up to 57.1 µM. In outline: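 Enzymatic AP-site incision assay using a double-stranded THF substrate labelled with TAMRA and BHQ-2; released fluorescence signals activity. Enzyme 2 nM, substrate 50 nM, 15 min compound preincubation.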

Assay [7] is described as follows: qHTS for differential inhibitors of proliferation of Plasmodium falciparum line 7G8 (AID 1815).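 For activity change, negative = inhibition: plate controls were vehicle wells for no effect and reference inhibitor wells for full effect.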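 Note: parasite growth measured after three days of incubation.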 Note: potency is the fitted concentration of half-maximal effect. To be noted: Plasmodium falciparum 7G8 proliferation inhibition; series mostly up to 28.7 µM.
A short description of assay [8]: qHTS for differential inhibitors of proliferation of Plasmodium falciparum line GB4 (AID 1816).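 For activity change, negative = inhibition: 0% = vehicle DMSO and -100% = reference inhibitor.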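 Note: parasite growth measured after 72 h incubation.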 Note: potency is the fitted concentration of half-maximal effect. The conditions noted are these: Potency: Plasmodium falciparum GB4 proliferation inhibition; series mostly up to 28.7 µM.
The mark [9] stands for this setting: measured here: cell count channel max response.
[10] abbreviates: measured here: lipid channel max response.

“And” between values parts separate entries of the source, which are not always exact repeats. Equal entries are not always repeated. Results filed as inconclusive are left out. The source made the active and inactive calls. Unless noted, calls come from the whole dose curve; as a rule, active = well fitted curve in the direction sought with a large enough effect; inconclusive = small, poorly fitted or top-dose-only effect, or another doubt; inactive = no such curve, though single readings can be large; an effect the other way counts as inactive or inconclusive.

DNA repair nuclease/redox regulator APEX1 (Homo sapiens), sequence (P27695 whole entry, looked up): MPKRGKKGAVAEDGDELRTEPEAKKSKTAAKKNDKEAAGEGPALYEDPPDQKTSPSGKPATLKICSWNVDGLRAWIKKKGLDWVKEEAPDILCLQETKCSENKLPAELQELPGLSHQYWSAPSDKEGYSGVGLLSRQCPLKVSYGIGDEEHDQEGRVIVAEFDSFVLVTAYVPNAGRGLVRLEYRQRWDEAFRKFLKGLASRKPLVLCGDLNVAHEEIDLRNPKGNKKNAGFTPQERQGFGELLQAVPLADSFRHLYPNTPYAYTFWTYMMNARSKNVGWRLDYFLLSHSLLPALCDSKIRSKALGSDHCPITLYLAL

As for `O=C(NC(Cc1cc(=O)[nH]c2ccccc12)C(=O)O)c1ccc(Cl)cc1` (centres undefined), the activity change, negative = inhibition in assay [1] (at 57.5 µM (top of the series)) was 11.1% (inactive). Besides, the results for the max response in assay [1] (setting [9]) and in assay [1] (setting [10]) were 17.3% and 35%, respectively.
The corresponding values for `O=c1oc2cc(O)ccc2s1` are 5.97% (inactive), 14.5% and 23.2%.
`S=c1nc[nH]c2nc[nH]c12`: in assay [1] (at 57.5 µM (top of the series)), the activity change, negative = inhibition is 2.17% (inactive). Further, the figures for the max response in assay [1] (setting [9]) and in assay [1] (setting [10]) were 9.84% and 14.8%, respectively.
In the case of `O=c1c(O)c(-c2cc(O)c(O)c(O)c2)oc2cc(O)cc(O)c12`, the result in assay [2], in assay [3] and in assay [6] was inactive. The activity change, negative = inhibition in assay [1] (at 25.7 µM (top of the series)) is 2.34% (inactive); in assay [1] (at 57.5 µM (top of the series)) it was 14.6% (inactive) and -3.22% (inactive). The max response in assay [1] (setting [9]) was -7.21% and 17.3% and -40.9%; in assay [1] (setting [10]) it was -2.79% and 29.1% and -42.9%. The Potency in assay [4] was 0.355 µM (active); in assay [5], 3.55 µM (active).
As to `N=C(N=C(N)N)N1CCOCC1`, the activity change, negative = inhibition in assay [1] (at 25.7 µM (top of the series)) was -1.12% (inactive). Further, the max response was determined as 14.2% in assay [1] (setting [9]) and 12.8% in assay [1] (setting [10]).
In the case of `CN(C)CCCC1(c2ccc(F)cc2)OCc2cc(C#N)ccc21` (centres undefined), the result in assay [3] and in assay [6] was inactive. In addition, the activity change, negative = inhibition in assay [1] (at 57.5 µM (top of the series)) was 0.497% (inactive). Moreover, the max response in assay [1] (setting [9]) is -10.6%; in assay [1] (setting [10]), -12.9%. Besides, the Potency result in assay [4] and in assay [5] was “inactive” throughout.
`Cc1cc2cc3c(C)cc(=O)oc3c(C)c2o1`: in assay [1] (at 25.7 µM (top of the series)), the activity change, negative = inhibition is -0.305% (inactive). Further, the values for the max response in assay [1] (setting [9]) and in assay [1] (setting [10]) were -4.86% and -6.06%, respectively.
As to `CCCCc1ccc2nc(NC(=O)OC)[nH]c2c1`, the activity change, negative = inhibition in assay [1] (at 25.7 µM (top of the series)) was 1.84% (inactive). The max response in assay [1] (setting [9]) was -4.18%; in assay [1] (setting [10]), -2.48%.
Turning to `O=C1c2ccccc2-c2n[nH]c3cccc1c23`, the call in assay [2] and in assay [3] was inactive. Further, the activity change, negative = inhibition in assay [1] (at 57.5 µM (top of the series)) is 2.36% (inactive). Besides, the max response is -6.85% in assay [1] (setting [9]) and -4.08% in assay [1] (setting [10]). For the same compound, the Potency entry in assay [5] was “inactive”. Further, the Potency in assay [7] was 10 µM (active).
Turning to `Cc1cccc(C#Cc2ccccc2)n1`, the compound was classed as inactive in assay [2], in assay [3] and in assay [6]. In addition, the activity change, negative = inhibition in assay [1] (at 57.5 µM (top of the series)) was 0.257% (inactive). For the same compound, the values for the max response in assay [1] (setting [9]) and in assay [1] (setting [10]) were -2.56% and -2.47%, respectively. Further, the Potency result in assay [4] and in assay [5] was “inactive” throughout.
In the case of `CC(=O)N1CCN(c2ccc(OC[C@H]3CO[C@](Cn4ccnc4)(c4ccc(Cl)cc4Cl)O3)cc2)CC1`, the outcome in assay [2], in assay [3] and in assay [6] was inactive. The Potency entry in assay [4] and in assay [5] was “inactive” throughout.
As to `Cc1cc(=O)oc2cc(O)ccc12`, the activity change, negative = inhibition in assay [1] (at 25.7 µM (top of the series)) was 0.949% (inactive). In addition, the max response in assay [1] (setting [9]) is -7.84%; in assay [1] (setting [10]) it was -11.2%.
`O=C(CCc1ccc(O)cc1)c1c(O)cc(O)cc1O`: the result in assay [2], in assay [3] and in assay [6] was inactive. In addition, the activity change, negative = inhibition in assay [1] (at 57.5 µM (top of the series)) was 10.4% (inactive). The max response in assay [1] (setting [9]) worked out at 5.8%; in assay [1] (setting [10]), 18.1%. For the same compound, the Potency result in assay [4] and in assay [5] was “inactive” each time. Moreover, in assay [8], the Potency was 11.2 µM (active).
In the case of `O=C(NCC1CCCCN1)c1cc(OCC(F)(F)F)ccc1OCC(F)(F)F` (centres undefined), the result in assay [3] and in assay [6] was inactive. In addition, the Potency result in assay [4] and in assay [5] was “inactive” in each case.
With `OC(CN1CCN(c2cccc(Cl)c2)CC1)C(c1ccccc1)c1ccccc1` (centres undefined), the compound was called inactive in assay [3]. Also, the Potency result in assay [4] and in assay [5] was “inactive” in each case. In assay [7], the Potency is 14.1 µM (active).
As to `C[C@@H](N)C1CCC(C(=O)Nc2ccncc2)CC1` (some centres undefined), the compound was classed as inactive in assay [3] and in assay [6]. Moreover, the activity change, negative = inhibition in assay [1] (at 57.5 µM (top of the series)) is 2.12% (inactive). The figures for the max response in assay [1] (setting [9]) and in assay [1] (setting [10]) were -4.26% and -0.634%, respectively. For the same compound, the Potency entry in assay [4], in assay [5], in assay [7] and in assay [8] was “inactive” each time.
Consider `Cc1ncc([N+](=O)[O-])n1CC(C)O` (centres undefined), for which the activity change, negative = inhibition in assay [1] (at 57.5 µM (top of the series)) was 2.12% (inactive). Moreover, the max response in assay [1] (setting [9]) turned out to be 10.3%; in assay [1] (setting [10]), 12.9%.
With `CCN(CCO)CCCC(C)Nc1ccnc2cc(Cl)ccc12` (centres undefined), the activity change, negative = inhibition in assay [1] (at 57.5 µM (top of the series)) was 5.88% (inactive). The max response in assay [1] (setting [9]) turned out to be 13.5%; in assay [1] (setting [10]) it was 23.6%.

Values taken from PubChem BioAssay (NCATS).
